# HSF1 inhib – HSF1 inhibitors in luciferase reporter cells, primary screen, cell-based, NIH3T3, luminescence | NIH3T3-HGL HSE-luciferase, MG132-induced, luminescence 8 h; hits give low values | hit rate 0.77% among 300,000 | AID 2098, 2009 | activity change, negative = inhibition, % at 7.5 µM (by protocol);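 active = more than half of replicate wells show activity change below -50%, luminescence cut by over half; inconclusive = some wells, but at most half, below -50%; inactive = no replicate well below -50%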;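 note: luciferase reports HSF-1 transcriptional activity via heat shock element; 0% = median of DMSO wells and -100% = zero luminescence signal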
# HSF1 activator – HSF-1 activators, primary screen, NIH3T3-HGL cells, MG132 stress, luminescence, single point | activation, % at 9 µM | hit rate 1.7% among 300,000 | NIH3T3-HGL HSF-1 luciferase reporter, 8 h; 100% = twice DMSO control signal;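 active = mean replicate activation of at least 50% with a set share of replicates each reaching 50%; inconclusive = only one of those two conditions met; inactive = mean below 50% and too few replicates reaching it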;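 note: 0% = median of the neutral control wells and 100% = twice that signal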
# FXN GAA850 act – FXN promoter activators, primary screen, cell-based, luciferase luminescence, HEK293 lucGAA850; activation, % at 6 µM; HEK293 lucGAA850 FXN promoter luciferase reporter, 24 h; percent of 10 µM SAHA response; hit rate 0.56% among 360,000;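 active = activation above the average of all compounds screened plus 3 SD, cutoff fixed separately per campaign, cut at about 7.5% in these data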;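 note: 0% = DMSO wells and 100% = 10 µM SAHA wells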
# AHR activator – AHR activators, primary screen, cell-based, luminescence, luciferase reporter, human | AHR-responsive luciferase reporter cells | activation, % at 5 µM | hit rate 2.5% among 320,000 | AID 2796, 2010; in the data active = activation above about 47%;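 note: 0% = vehicle wells and 100% = reference agonist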
# Target sequence (P35869 whole entry, looked up): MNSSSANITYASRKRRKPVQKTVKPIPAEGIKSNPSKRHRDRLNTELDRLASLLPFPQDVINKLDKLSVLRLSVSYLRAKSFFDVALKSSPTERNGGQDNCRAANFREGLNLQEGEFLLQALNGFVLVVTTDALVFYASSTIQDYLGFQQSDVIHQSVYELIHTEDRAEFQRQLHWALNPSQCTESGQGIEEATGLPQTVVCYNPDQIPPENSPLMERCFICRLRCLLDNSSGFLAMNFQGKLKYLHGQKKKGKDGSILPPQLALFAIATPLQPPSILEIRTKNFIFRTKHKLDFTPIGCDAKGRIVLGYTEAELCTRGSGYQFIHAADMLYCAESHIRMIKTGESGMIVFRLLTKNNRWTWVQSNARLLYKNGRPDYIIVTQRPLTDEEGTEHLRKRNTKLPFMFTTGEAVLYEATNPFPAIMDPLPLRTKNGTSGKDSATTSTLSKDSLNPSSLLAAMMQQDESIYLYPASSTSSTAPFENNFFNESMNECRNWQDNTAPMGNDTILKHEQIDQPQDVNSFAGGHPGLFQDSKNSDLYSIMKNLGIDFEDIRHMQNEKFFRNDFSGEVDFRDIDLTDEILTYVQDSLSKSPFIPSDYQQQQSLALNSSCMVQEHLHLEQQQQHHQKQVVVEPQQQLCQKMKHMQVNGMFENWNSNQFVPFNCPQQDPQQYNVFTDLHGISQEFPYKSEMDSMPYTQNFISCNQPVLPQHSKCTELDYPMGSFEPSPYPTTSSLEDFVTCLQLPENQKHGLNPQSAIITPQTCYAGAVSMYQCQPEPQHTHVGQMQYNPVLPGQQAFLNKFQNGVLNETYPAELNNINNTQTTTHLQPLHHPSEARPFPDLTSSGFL
# GAA30 counter – GAA30 FXN promoter activators, confirmation, counter-screen for GAA850 frataxin promoter activator project, cell-based, luminescence, HEK293, lucGAA30, triplicate; shares compounds with FXN GAA850 act; HEK293 lucGAA30 FXN promoter luciferase, 24 h; DMSO = 0%, 5 µM ipriflavone = 100%; activation, % at 6 µM; hit rate 66% among 1,900;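 active = mean activation above the mean of solvent-only control wells plus 3 SD, cut at about 22% in these data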;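 note: counterscreen of GAA850 promoter hits where activity marks nonselective or luminescence artifacts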
# FXN GAA850 conf – FXN GAA850 promoter activators in reporter cells, confirmation, cell-based, luminescence, HEK293 lucGAA850, triplicate; shares compounds with FXN GAA850 act; HEK293 lucGAA850 FXN promoter luciferase reporter, 24 h; 100% = activation by SAHA; activation, % at 6 µM; hit rate 86% among 1,900;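 active = mean activation above a set limit taken from the primary screen, cut at about 8% in these data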;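 note: 0% = DMSO wells and 100% = 10 µM SAHA wells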
# * marks the source's active call; other numbers are inactive results; ? = inconclusive; . = no result shown. In the library only some 4.6% were active in any assay of this set; here they are far more common.
SMILES,HSF1 inhib,HSF1 activator,FXN GAA850 act,AHR activator,GAA30 counter,FXN GAA850 conf
Cc1cc(C)nc(SCc2csc(-c3ccccc3)n2)n1,24.4,47.5,7.9*,-1.5,114.6*,39.5*
O=C(CS(=O)(=O)c1ccccc1)Nc1nnc(C(F)(F)F)s1,3.2,0.8,0.3,3.4,.,.
CCOC(=O)c1sc(-c2ccccc2)cc1N,-29.7,-40.5,8.9*,6.5,86.6*,23.2*
O=C(NN1CCOCC1)c1cccc(COc2cccc(Br)c2)c1,23.2,30.7,8.0*,5.0,89.8*,37.3*
O=C(CSCC(=O)Nc1cccc2ccccc12)Nc1cccc2ccccc12,4.8,-1.7,13.6*,21.9,23.5*,4.9
O=C(COC(=O)CC1CCCC1)Nc1ccc(Cl)cn1,.,.,2.2,-0.9,.,.
COc1ccc(CCN2CC(C(=O)N(C)CCc3cn[nH]c3)CCC2=O)cc1 (stereo unspecified),-1.2,-5.6,-0.6,.,.,.
O=C(NCCc1nc2ccccc2[nH]1)/C(=C/c1ccco1)NC(=O)c1ccccc1Br,-6.8,-4.0,1.8,4.0,.,.
CCOC(=O)Nc1ccc2c(c1)N(C(=O)OC)c1ccccc1CC2,8.3,29.7,-0.8,2.1,.,.
O=C(O)c1ccc(N/N=C/c2ccc(-c3cccc(Cl)c3)o2)cc1,-2.3,-8.4,11.1*,128.0*,112.3*,42.4*
COc1ccc(/C(C)=N/NC2=NCCN2)cc1Cl,-1.0,9.6,-0.1,.,.,.
Cc1ccc(NS(=O)(=O)c2cc(Br)cnc2N)cc1C,20.0,46.9,1.3,2.6,.,.
CCN1CCN(C(=O)CSc2cc(=O)n(CC)c3ccccc23)CC1,9.1,12.1,1.0,16.1,.,.
N#CC1=C(N)S[C@H](C(=O)C23CC4CC(CC(C4)C2)C3)[C@H]1c1ccncc1,-5.2,13.1,8.5*,4.7,4.2,11.6*
Cc1cc(NC(=O)CSc2nc(C(C)C)nc3sc(C)c(C)c23)no1,-9.6,5.3,7.9*,0.7,-6.3,12.9*
NC[C@H](O)c1ccc(O)c(O)c1,.,.,7.6*,-1.1,12.0,6.0
Nc1nc(NCc2ccccc2)nc(Nc2cccc(F)c2)c1[N+](=O)[O-],.,.,1.2,34.7,.,.
COc1cc(/C=N/Nc2ccccn2)ccc1OCC(C)C,16.5,24.1,7.8*,71.5*,87.0*,38.4*
CCOc1ccc(NCc2nnc(SCc3ccccc3Cl)n2-c2ccccc2)cc1,?,-60.8,1.9,2.0,.,.
COc1ccc(-c2coc3cc(OC4OC(CO)C(O)C(O)C4O)cc(O)c3c2=O)cc1 (stereo unspecified),.,.,3.4,3.4,.,.
C=C1c2cccc(O)c2C(O)=C2C(=O)[C@]3(O)C(O)=C(C(N)=O)C(=O)[C@@H](N(C)C)[C@@H]3[C@@H](O)[C@H]12,-2.1,1.0,16.5*,0.8,28.4*,9.6*
O=C1[C@H](Cc2ccccc2)NCC=CC[C@H](c2ccco2)N1Cc1ccccc1,.,.,11.4*,.,5.4,7.2
Cc1ccc(C(=O)Nc2cccc(C(F)(F)F)c2)cc1NC(=O)c1nccnc1N,-13.0,-21.2,4.2,5.2,.,.
Cn1cc(CN2CCCC(CNC(=O)c3ccc4c(c3)OCO4)C2)c2ccccc21 (stereo unspecified),-2.6,-6.6,10.9*,13.4,21.2,12.6*
CC(=O)NCCc1csc(-c2ccccc2)n1,-0.5,-6.1,2.5,-1.3,.,.
SMILES,HSF1 inhib,HSF1 activator,FXN GAA850 act,AHR activator,GAA30 counter,FXN GAA850 conf
CCS(=O)(=O)N1Cc2ccccc2CC1C(=O)N(C)CC(=O)Nc1ccc(OC)cc1 (stereo unspecified),.,.,-0.5,2.4,.,.
O=C(Nc1ccon1)c1cc2c(s1)CCCCCC2,35.7,45.4,8.8*,34.6,112.8*,36.1*
O=C(Nc1ccc2oc(-c3cccc4ccccc34)nc2c1)c1ncn[nH]1,4.9,40.1,8.8*,11.7,104.5*,40.6*
C[C@H]1c2cccc(O)c2C(=O)C2C(=O)C3(O)C(=O)C(C(N)=O)C(=O)[C@@H](N(C)C)[C@@H]3[C@@H](O)[C@@H]21 (stereo partly specified),.,.,14.2*,-1.5,41.2*,12.7*
C=CCn1c2ccccc2c(=O)c2cc(C#CC[C@@H](C)O)ccc21,.,.,11.3*,41.0,127.4*,44.3*
COc1ccc(Nc2nc(OC)nc(OC)n2)cc1,1.8,8.8,4.2,7.2,.,.
O=C(NCc1ccco1)c1ccc(Cn2c(=O)c3sccc3n(Cc3cccc(F)c3)c2=O)cc1,13.4,18.3,17.7*,-0.7,25.0*,12.6*
COc1ccc2oc(=O)c(-c3csc(Nc4ccc(O)cc4)n3)cc2c1,19.1,23.5,18.6*,-6.6,79.2*,24.2*
CS(=O)(=O)c1ccc(-c2cccc(NC(=O)c3ccc4c(c3)OCO4)c2)nn1,.,.,-0.4,.,.,.
COc1cc(OC)cc(C(=O)Nc2ccc(NC(=O)c3ccco3)c(C)c2)c1,20.3,34.3,2.4,7.5,.,.
CC(=O)Nc1ccc(N/C=C/C(=O)c2ccc(C)o2)cc1,-2.1,-4.1,8.9*,-2.3,94.8*,30.3*
CCOC(=O)c1cnc(-c2ccccc2)nc1N(C)C,13.1,16.3,8.7*,32.9,119.6*,40.7*
CCOc1ccc(-c2cn3ccccc3n2)cc1[N+](=O)[O-],23.6,55.4*,9.2*,-5.1,120.7*,39.6*
O=C(CSc1ccc(-c2ccc(F)cc2)nn1)N1CCCCC1,10.3,3.6,3.6,5.9,.,.
COc1cc(/C=C/C(=O)NCCn2c(C)cc3ccccc32)cc(OC)c1OC,-9.3,-13.1,0.3,18.8,.,.
